Experimental findings from PubChem BioAssay AID652115 (Broad Institute, 2013) are described below.

The campaign covered roughly 330,000 compounds. About 3,800 (1.2%) were called active. The full list was thinned out, with actives kept by preference. Values without a mark were called inactive. Rule as the data show it: active = inhibition above about 15%; inconclusive = no clear call, values can overlap the other calls; inactive = below that.

Sequence of NAD-dependent protein deacylase sirtuin-5, mitochondrial (Homo sapiens) (Q9NXA8 whole entry, looked up): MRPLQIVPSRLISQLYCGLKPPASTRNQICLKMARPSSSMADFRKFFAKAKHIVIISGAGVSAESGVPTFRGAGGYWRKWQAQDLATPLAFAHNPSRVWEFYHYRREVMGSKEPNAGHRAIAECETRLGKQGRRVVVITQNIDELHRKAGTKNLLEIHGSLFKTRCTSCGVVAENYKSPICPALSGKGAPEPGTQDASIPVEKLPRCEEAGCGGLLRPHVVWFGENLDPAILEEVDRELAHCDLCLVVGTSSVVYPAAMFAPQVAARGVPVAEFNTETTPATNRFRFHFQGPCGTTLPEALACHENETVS

The experiment addresses NAD-dependent protein deacylase sirtuin-5, mitochondrial (Homo sapiens) (UniProt Q9NXA8). As to the kind of experiment: blockers of sirtuin-5 deacylase activity – biochemical, fluorescence imaging, single point, set 5, primary screen (AID 652115). To be noted: Purified SirT5, succinyl-peptide AMC, trypsin-coupled fluorescence; at 15 µM; stronger effect = higher value.
Consider `Cc1ccc(NS(=O)(=O)c2ccc(N/N=C/c3ccccc3OCC(=O)O)c([N+](=O)[O-])c2)c(C)c1`, for which the inhibition was -2.15%.

`COCOCCn1cc(CN2CCS(=O)(=O)N(Cc3ccc(-c4cccc(N(C)C)c4)cc3)C(CC(C)C)C2=O)nn1` (stereo unspecified): the inhibition is -0.197%.

As for `Cn1cnc(CCNC(=O)C[C@H]2CC[C@@H]3[C@H](COC[C@@H](O)CN3C(=O)Nc3ccc(Cl)cc3)O2)c1`, the inhibition is 3.58%.

Consider `C[C@H]1CN([C@@H](C)CO)C(=O)c2cc(NC(=O)Cc3cn(C)c4ccccc34)ccc2O[C@@H]1CN(C)Cc1ccc(Cl)c(Cl)c1`, for which the inhibition is 22.6% (active).

In the case of `CC=Cc1ccc2n(c1=O)C[C@@H]1[C@@H](CO)[C@H](C(=O)N3CCCCC3)[C@H]2N1C(=O)C1CCC1` (mixture of isomers), the inhibition was -13.5%.

Regarding `CCC(=O)N1CC(=O)N2[C@H](CO)[C@@H](c3ccc(-c4ccc(C(=O)N(C)C)cc4)cc3)[C@H]2C1`, the inhibition is -3.02%.

In the case of `CCOC(=O)[C@]12CCCC=C1N(CCC1=CCCCC1)C(=O)[C@H](CC(=O)N1CCN(C(=O)c3ccco3)CC1)C2`, the inhibition was 16.3% (active).

Take `COc1ccc2c3c(n(C)c2c1)[C@H](CO)N(C(=O)Nc1cccc(F)c1)CC31CN(Cc2nccs2)C1`: the inhibition is 2.85%.

As for `Cc1ccc(S(=O)(=O)N(C)C[C@H]2OCCCC[C@@H](C)Oc3ccc(NC(=O)Nc4ccc(F)cc4)cc3C(=O)N([C@@H](C)CO)C[C@H]2C)cc1`, the inhibition is -2.04%.

As to `O=C(C[C@H]1C[C@H]2c3cc(NC(=O)C4CCC4)ccc3O[C@H]2[C@@H](CO)O1)NCc1ccc(Cl)cc1`, the inhibition is 0.855% (active).

As to `O=C(NNc1ncnc2c1cnn2-c1ccccc1)c1ccco1`, the inhibition is 16.9% (active).

For `CC(Oc1ccccc1F)C(=O)NN` (stereo unspecified), the inhibition is 5.06%.

For the compound `CC(C)NC(=O)N(C)C[C@@H]1Oc2ccc(NC(=O)C3CC3)cc2C(=O)N([C@@H](C)CO)C[C@H]1C`, the inhibition was 0.185%.

As for `C/C=C/c1cnc2c(c1)C(=O)N([C@@H](C)CO)C[C@@H](C)[C@@H](CN(C)C(=O)c1cnccn1)O2`, the inhibition was -1.71%.

With `CC(C)OCCCNC(=S)N1CCC(C(=O)c2ccc3c(c2)OCCO3)CC1`, the inhibition is 26.6% (active).

As for `COc1cccc(/C=N/Nc2ccc(S(=O)(=O)Nc3ccccc3C(=O)O)cc2[N+](=O)[O-])c1O`, the inhibition is 19% (active).

For the compound `COc1ccccc1CN1[C@H](CO)[C@H](c2ccccc2)C12CN(C(=O)c1ccccn1)C2`, the inhibition was -0.913%.

Regarding `CCN(CC(=O)Nc1ccc2c(c1)OCO2)S(=O)(=O)c1ccccc1`, the inhibition is -11.2%.

For `N#CC(C#N)=CN=c1ccn(Cc2ccc(Cl)cc2Cl)cc1`, the inhibition is 16.1% (active).

As to `COc1cnc(SCc2ccc(Cl)c(Cl)c2)nc1Cl`, the inhibition was -1.51%.

`C[C@H]1CN([C@@H](C)CO)S(=O)(=O)c2ccc(-c3cccc(C#N)c3)cc2O[C@H]1CN(C)CC1CC1`: the inhibition is -0.017%.

For the compound `O=C(C[C@@H]1CC[C@@H]2[C@H](COC[C@H](O)CN2Cc2cccc(F)c2)O1)NCc1ccncc1`, the inhibition is -0.883%.

`O=C(C[C@@H]1C=C[C@@H](NC(=O)C2CC2)[C@H](CO)O1)NCCCN1CCOCC1`: the inhibition is 4.53%.

Turning to `O=C(c1cccnc1)N1CC2(C1)[C@@H](c1ccccc1)[C@H](CO)N2C(=O)C1CCC1`, the inhibition was -1.71%.

For the compound `Cn1cnnc1SCC(=O)NNC(=O)COc1ccc(Br)cc1`, the inhibition was -1.96%.

`O=C(CN1CCOCC1)N1CCCCN2[C@@H](CO)[C@H](c3ccc(-c4ccccc4)cc3)[C@@H]2C1`: the inhibition was -2%.

For the compound `COc1cccc(-c2cnc3c(c2)C(=O)N([C@H](C)CO)C[C@H](C)[C@@H](CN(C)Cc2ccc(C(=O)O)cc2)O3)c1`, the inhibition was -2.74%.

On to `Cc1cc(C)cc(C(=O)NC2C(=O)N3C(C(=O)O)=C(CSc4nnc(C)s4)CSC23)c1` (stereo unspecified), for which the inhibition was -0.622%.

As for `CCOc1cc(C)ccc1OCc1nnc(SCC(=O)Nc2cccc(C(=O)O)c2)n1-c1ccccc1`, the inhibition is 60.5% (active).

With `CO[C@H]1CN(C)C(=O)c2ccc(NC(=O)Nc3c(C)noc3C)cc2OC[C@@H](C)NC[C@H]1C`, the inhibition is -5.86%.

As to `COc1ccc2c3c([nH]c2c1)[C@H](CO)N(Cc1ccccc1)CC31CCN(C(=O)c2ccccn2)CC1`, the inhibition is -0.283%.

As for `Cc1nnc(SCC2=C(C(=O)O)N3C(=O)C(NC(=O)Cn4nc(C)c(Cl)c4C)C3SC2)s1` (stereo unspecified), the inhibition was -1.34%.

In the case of `C[C@@H](O)C#Cc1cnc2c(c1)C(=O)N([C@@H](C)CO)C[C@H](C)[C@H](CN(C)C(=O)c1ccccc1F)O2`, the inhibition was 2.03%.

As to `C=CC1=C(C(=O)O)N2C(=O)[C@@H](NC(=O)/C(=N\OCC(=O)O)c3csc(N)n3)[C@H]2SC1`, the inhibition was 31.1% (active).

Turning to `CCC(=O)Nc1ccc2c(c1)C(=O)N(C)C[C@@H](OC)[C@H](C)CN(Cc1cccnc1)[C@@H](C)CO2`, the inhibition was -0.588%.

Consider `COc1ccc2c3c(n(C)c2c1)[C@@H](CO)N(CC1CC1)CC31CCN(C(=O)c2ccc3c(c2)OCO3)CC1`, for which the inhibition is 3.18%.

As to `O=C1/C(=C/c2ccc3c(c2)OCO3)CCC/C1=C\c1ccc2c(c1)OCO2`, the inhibition was 15.2% (active).

Take `O=C(C[C@@H]1CC[C@@H](NS(=O)(=O)c2ccc(F)cc2)[C@H](CO)O1)NCc1ccc(Cl)c(Cl)c1`: the inhibition is -7.51%.

`COc1ccc(S(=O)(=O)Nc2ccc3c(c2)C(=O)N([C@H](C)CO)C[C@@H](C)[C@H](CN(C)S(=O)(=O)c2ccc(Cl)cc2)OCCCC[C@@H](C)O3)cc1`: the inhibition is 13.8%.

In the case of `Cc1scc(C(=O)NNC(=S)NCC(C)C)c1C`, the inhibition was -4.94%.

As to `CC(C)NC(=O)Nc1ccc2c(c1)C(=O)N([C@@H](C)CO)C[C@H](C)[C@H](CN(C)S(=O)(=O)c1ccc(Cl)cc1)OCCCC[C@H](C)O2`, the inhibition was 4.57%.

As for `COc1ccc(S(=O)(=O)N2CCCCC2)cc1NC(=O)C1CC(=O)N(c2ccc3c(c2)OCCO3)C1` (stereo unspecified), the inhibition is -0.216%.

For the compound `COCC#Cc1ccc([C@H]2[C@@H](CO)N3C(=O)CN(C(=O)C4CCCC4)C[C@@H]23)cc1`, the inhibition was 0.614%.

Turning to `CN1CCN(C(=O)C[C@H]2CC[C@H]3[C@@H](COC[C@H](O)CN3C(=O)c3ccc(F)cc3)O2)CC1`, the inhibition was 1.19%.

Regarding `COc1ccc(NC(=O)Nc2ccc3c(c2)C(=O)N([C@H](C)CO)C[C@@H](C)[C@H](CN(C)CC2CCCCC2)OCCCC[C@@H](C)O3)cc1`, the inhibition was -2.57%.

Turning to `CN(C)C(=O)[C@@H]1[C@@H](CO)[C@@H]2Cn3c(ccc(-c4ccccc4)c3=O)[C@@H]2N1CCC(F)(F)F`, the inhibition is 0.07%.

Turning to `COc1cc(/C=C2\C(=N)N3N=C(CC(=O)N4CCOCC4)SC3=NC2=O)cc(OC)c1OC`, the inhibition was -5.1%.

For the compound `CCCNC(=O)N1[C@@H]2c3ccc(-c4ccccc4OC)c(=O)n3C[C@H]1[C@H](CO)[C@H]2C(=O)N(C)C`, the inhibition is -22.3%.

Regarding `C=CCC1=C/C(=C\c2c(N)n3nc(CC(=O)N4CCOCC4)sc3nc2=O)C=C(OC)C1=O`, the inhibition is 31.6% (active).

As to `COc1ccc(NC(=O)N(C)C[C@@H]2OCCCC[C@H](C)Oc3ccc(NS(=O)(=O)c4cccs4)cc3C(=O)N([C@@H](C)CO)C[C@@H]2C)cc1`, the inhibition was -0.093%.

On to `C[C@@H]1CN([C@@H](C)CO)C(=O)c2cccc(NC(=O)CCCCCC(=O)Nc3ccccc3N)c2O[C@H]1CN(C)C(=O)Nc1ccccc1`, for which the inhibition was -0.269%.

In general, inhibition refers to the change of the read-out against control, counted positive when it falls.
